Screening results as filed in PubChem.
KCNQ2 pot: potentiators of rat KCNQ2 potassium channel. B-score at 10 µM. actives 0.54% (n = 310,000). CHO-K1 KCNQ2, FluxOR thallium flux fluorescence; active compounds read high. O88943;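 active = fluorescence ratio B-score at least 3 SD of library B-scores, with initial fluorescence B-score within 3 of them, cut at about 5.3 in these data; same plate scores as AID 2156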;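 note: B-score of peak minus minimum over baseline fluorescence ratio after K+ and Tl+ stimulus; positive B-score means potentiation of KCNQ2 with more thallium influx and brighter signal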
Target sequence (O88943 whole entry, looked up): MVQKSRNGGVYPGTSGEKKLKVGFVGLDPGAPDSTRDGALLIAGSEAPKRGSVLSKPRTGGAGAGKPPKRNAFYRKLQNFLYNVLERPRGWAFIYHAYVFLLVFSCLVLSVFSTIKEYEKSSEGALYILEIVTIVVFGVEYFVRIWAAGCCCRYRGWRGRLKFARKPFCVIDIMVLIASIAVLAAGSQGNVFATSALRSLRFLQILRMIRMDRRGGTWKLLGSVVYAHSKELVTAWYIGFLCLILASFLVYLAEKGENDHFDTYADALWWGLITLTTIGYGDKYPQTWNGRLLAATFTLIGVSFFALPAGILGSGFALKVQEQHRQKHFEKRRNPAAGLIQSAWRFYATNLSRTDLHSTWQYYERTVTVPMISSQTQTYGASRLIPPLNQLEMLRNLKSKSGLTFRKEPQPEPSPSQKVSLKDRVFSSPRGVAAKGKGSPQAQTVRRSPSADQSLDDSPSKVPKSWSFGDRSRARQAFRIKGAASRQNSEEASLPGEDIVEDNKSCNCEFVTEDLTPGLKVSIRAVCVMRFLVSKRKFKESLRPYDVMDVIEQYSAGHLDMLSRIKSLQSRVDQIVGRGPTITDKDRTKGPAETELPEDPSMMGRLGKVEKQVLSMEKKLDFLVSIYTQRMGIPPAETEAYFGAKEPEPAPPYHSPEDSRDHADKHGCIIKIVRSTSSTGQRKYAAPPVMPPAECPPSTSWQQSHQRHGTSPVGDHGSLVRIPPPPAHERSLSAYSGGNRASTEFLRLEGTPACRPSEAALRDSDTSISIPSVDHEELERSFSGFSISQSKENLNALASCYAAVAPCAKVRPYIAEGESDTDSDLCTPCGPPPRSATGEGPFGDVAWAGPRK
KCNQ2 block: inhibitors of rat KCNQ2 potassium channel | actives 1.1% (n = 310,000) | CHO-K1 KCNQ2, FluxOR thallium flux, 20 min; active compounds read low | B-score at 10 µM;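 active = fluorescence ratio B-score at most minus 3 library SDs, with starting brightness B-score within 2 library SDs, cut at about -5.5 in these data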
Numbers stand for hits; i = inactive; nt = no result shown. A selection: hits, their analogues and other compounds. The true share with any hit is near 1.6%.

SMILES	KCNQ2 pot	KCNQ2 block
Cc1ccc(C(CCN)c2ccco2)cc1 (stereo unspecified)	nt	i
Cc1ccc(S(=O)(=O)N2CCC(=O)N(CCO)CC2)cc1	i	i
CC1Cc2ccccc2N1C(=S)NC(=O)c1ccc(Cl)cc1Cl (stereo unspecified)	21	i
Cc1cc(Cl)n2c(nc3cc(F)c(F)cc32)c1C#N	i	-13
Cc1cccc(Nc2nnc(SCC(=O)NC3CCCc4ccccc43)s2)c1C (stereo unspecified)	i	-5.92
Oc1c(Cl)cc(Cl)cc1CNn1cnnc1	nt	i
CCN(CC)CCNC(=O)c1cc2c(-c3ccc(Cl)cc3)nn(C)c2s1	nt	i
Cc1nc2c(c(=O)n1CCC1=CCCCC1)c1nc3ccccc3nc1n2/N=C/c1ccccc1	i	-5.74
CCOC(=O)c1c(N)sc(-c2ccccc2)c1C	nt	i
O=S(=O)(c1ccccc1)N1CCC(=NO)CC1	i	i
CCC1CCCCN1C(=O)CSc1nnc(CNC(=O)c2c(F)cccc2Cl)o1 (stereo unspecified)	nt	i
O=C(Oc1c(-c2ccccc2Cl)oc2ccccc2c1=O)c1ccc(Cl)cc1	i	-6.94
O=C(NCC1COc2ccccc2O1)c1cccc(S(=O)(=O)NCc2ccccc2)c1 (stereo unspecified)	nt	i
CC(=O)c1ccc(COC(=O)c2cc3ccccc3oc2=O)cc1	i	i
CCOC(=O)C1=NN(c2cccc(Cl)c2)C2=NC(C)=C(C(=O)OC)C(c3cccs3)N12 (stereo unspecified)	i	-5.7
Cc1ccc(C)c(N(CC(=O)Nc2ccccc2C(=O)NCc2ccco2)S(=O)(=O)c2ccccc2)c1	nt	i
COc1ccc(SCC(=O)c2cc(C)c(OC(=S)N(C)C)c(C)c2)cc1	nt	i
CCOC(=O)C1(CCCc2ccccc2)CCN(Cc2cn(CC)nc2C)CC1	i	i
Cn1c(SCCC#N)nnc1-c1ccc(F)cc1	i	i
Cn1c(=O)c2c(ncn2CC(COCc2ccccc2)OCc2ccccc2)n(C)c1=O (stereo unspecified)	i	i
COc1ccc(NC(=O)c2cc(-c3ccc(OC)c(OC)c3)nc3ccccc23)c(OC)c1	i	-5.9
COc1ccc(-c2noc(CNC(=O)c3ccoc3C)n2)cc1OC	nt	i
Cc1cccc(Cn2c(C(=O)OC(C)C)cc3c2ccn3C)c1	nt	i
CCSc1ncc(CO)c(N)n1	nt	i
Cc1ccc(C(=O)OCC(=O)c2c[nH]c3ccccc23)cc1	i	i
SMILES	KCNQ2 pot	KCNQ2 block
COc1ccc(/C(O)=C2\C(=O)C(=O)N(c3cc(C)on3)C2c2cccc(OC)c2OC)cc1C (stereo unspecified)	i	i
COc1ccc(CN(CCC(c2ccc(F)cc2)C2CCOC(C)(C)C2)C(=O)c2ccco2)cc1 (stereo unspecified)	i	-5.8
O=C(Nc1cccc2ncccc12)C12CC3CC(CC(C3)C1)C2	i	i
CCN(CC)CCOC(=O)CCc1cccc2ccccc12	i	i
COc1cccc(/C=C/c2nc(C#N)c(NCC(C)C)o2)c1	nt	i
COc1ccc(CNCc2cc3c(cc2[N+](=O)[O-])OCO3)cc1	i	i
COc1ccc(OC)c(C(=O)CSc2nccc(-c3ccc(Br)cc3)n2)c1	i	-6.4
CC(C)CSc1oc(-c2ccco2)nc1S(=O)(=O)c1ccccc1	nt	i
Cc1c(CCC(=O)NCCCC(=O)O)c(=O)oc2cc3oc4c(c3cc12)CCCC4	i	i
C[C@@H](C(=O)NCCc1ccccc1)N1C(=O)N2CCc3c([nH]c4ccccc34)[C@@]2(C)C1=O	i	-9.1
Cc1ccc(C(=O)Nc2cccc(C(=O)O)c2)cc1	i	i
CCn1nc(C(=O)OC(C(=O)c2c[nH]c3ccccc23)c2ccccc2)c2ccccc2c1=O (stereo unspecified)	i	-8
O=C(NC(Cc1ccccc1)C(=O)N1CCc2ccccc2C1)c1ccccc1 (stereo unspecified)	i	-6.3
COc1ccc(S(=O)(=O)N2CCCC2)cc1OC	i	i
C[C@@H]1CC=C[C@H]2[C@H]1C(=O)N(Cc1ccccc1)[C@H]2c1ccc2ccccc2c1	nt	i
OC(CNCCc1ccc(C(F)(F)F)cc1)COc1cccc2ccccc12 (stereo unspecified)	i	-7.1
Cc1oc2c(c1C(=O)Nc1cccc(C(=O)O)c1)CCCC2	5.6	i
COc1ccc(-c2cc(C(=O)Nc3ccc(Cl)cc3Cl)c3ccccc3n2)cc1OC	nt	i
COc1cccc(NC(=O)CN(C)C(=O)C2CCN(C(=O)c3ccccc3C)CC2)c1	i	i
COc1cccc(C2NC(=O)NC(C)=C2C(=O)Nc2cccc(C)c2C)c1 (stereo unspecified)	i	i
Cc1ccc(SCC(=O)NCCc2ccc(F)cc2)cc1	i	i
C#CCn1c(CCNC(=O)c2ccco2)nc2ccccc21	i	i
c1ccc(-c2onc(-c3ccco3)c2-c2ccc3[nH]ccc3c2)cc1	nt	i
COc1ccc(-c2[nH]n(-c3ccc([N+](=O)[O-])cc3)c(=O)c2C=NCCN2CCNCC2)cc1	nt	i
C=CCn1c(CSCc2ccccc2)nnc1SCC(=O)NCc1ccccc1	i	-5.5
SMILES	KCNQ2 pot	KCNQ2 block
Cn1c(=O)c([N+](=O)[O-])c(-n2ccnc2)c2ccccc21	i	-6
CCOC(=O)C1=C(C)NC(C)=C(C(=O)OCC)C1c1ccccc1/C=C/C(=O)OC(C)(C)C	i	-6.7
O=C(O)C1=C[C@@H](C2CCCCC2)C[C@@H](OCc2ccc(CO)cc2)O1	i	i
COCCN1C(=O)/C(=C/c2ccc(OCc3ccc(C(=O)O)cc3)c(OC)c2)SC1=Nc1ccccc1	i	-6.1
C[C@@H]1CC=C[C@H]2[C@H]1C(=O)N(Cc1ccccc1)[C@H]2c1ccc(-c2ccoc2)cc1F	i	-6.93
C=CCn1cnc2c(c1=O)c1nc3ccccc3nc1n2/N=C/c1cc(OC)c(OC)c(OC)c1	i	-7.86
CC1(C)CC(=O)C2=C(C1)Nc1ccccc1NC2c1ccc([N+](=O)[O-])cc1 (stereo unspecified)	i	i
COc1cc(/C=C2\SC(=Nc3ccccc3)N(Cc3ccco3)C2=O)ccc1OC(C)C(=O)O (stereo unspecified)	nt	i
Cc1ccc(Nc2nc(-c3ccccc3)cs2)nc1	i	i
CC(C)c1ccc(N(C(=O)c2snc(C(N)=O)c2N)C(C(=O)NC2CCCC2)c2ccncc2)cc1 (stereo unspecified)	i	i
COc1ccc(N(C)S(=O)(=O)c2cccc(C(=O)NC3CCCC(C)C3C)c2)cc1 (stereo unspecified)	i	-7.3
C=CCn1c(C(C)NC(=O)C(C)(C)C)nc2ccccc21 (stereo unspecified)	i	-6.6
CC(=O)NCCOc1cccc2ccccc12	i	i
CS(=O)(=O)N(CC(=O)Nc1ccc(CC#N)cc1)c1ccc(C23CC4CC(CC(C4)C2)C3)cc1	nt	i
COc1ccc2c(COC(=O)CNC(=O)C34CC5CC(CC(C5)C3)C4)cc(=O)oc2c1	nt	i
COc1cccc(NC(=O)c2cc3cccc(OC)c3o/c2=N\O)c1	i	-7.1
COc1ccc(-c2[nH]ncc2CN(CCO)Cc2cccs2)c(F)c1	i	i
c1ccc2sc(NC3=NCN(CCN4CCOCC4)CN3)nc2c1	nt	i
O=C(CNCc1ccccc1)Nc1cccc(Cl)c1Cl	i	-6.02
CCNC(=O)N(C)c1nncnc1C(=O)NC	i	i
Cc1ccc(S(=O)c2snnc2C)cc1 (stereo unspecified)	nt	i
O=S(=O)(Nc1c(S(=O)(=O)c2ccccc2)c2nc3ccccc3nc2n1C1CCCCC1)c1ccccc1	i	-6.2
O=C(CCC(=O)N1CCOc2ccc(Cl)cc21)NCCCN1CCN(Cc2ccccc2)CC1	i	i
Cn1c(=O)c2c(nc(Cl)n2CC(=O)NC2(C#N)CCCCC2)n(C)c1=O	i	i
O=C(CCN1Cc2ccccc2C1)c1ccc2c(c1)OCCO2	i	-5.9
